Assay outcomes from PubChem.
Shown are actives, neighbours in structure and some others; about 2.5% of the full set was active somewhere.
DYRK1A inh: Dyrk1A (rat) kinase inhibition; Q63470; ADP-Glo luminescence, NFATc1 peptide; inhibition, % at 12.5 µM; 310,000 compounds, 0.43% hits; AID 504441; in the data active = inhibition above about 50%
aDG glyco up: alpha-DG glycosylation activation; Pro5-aDG cells, alpha-DG glycosylation AlphaScreen (IIH6); 0% Pro5, 100% B10-LARGE cell signal; activation, % at 10 µM; 360,000 compounds, 0.22% hits; AID 624168;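 active = activation of at least 8% versus controls, or a plate z-score of at least 8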;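 also: Pro5 are CHO cells carrying HIG-tagged alpha-DG that lacks glycosylation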
HSF1 inhib: HSF1 inhibition. 300,000 compounds, 0.77% hits. NIH3T3-HGL HSE-luciferase, MG132-induced, luminescence 8 h; hits give low values. activity change, negative = inhibition, % at 7.5 µM (by protocol);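 active = more than half of replicate wells show activity change below -50%, luminescence cut by over half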;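 also: luciferase reports HSF-1 transcriptional activity via heat shock element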
NPR2 activator: GC-B (human) receptor activation; HEK293-GC-B cells, CNP EC30, cGMP TR-FRET; 0% at EC30 CNP, 100% saturating CNP; activation, % at 10 µM; 370,000 compounds, 0.11% hits; AID 1920062;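 active = activation at 10 µM reaching about 35% in either raw or pattern-adjusted values, limit read from the data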
HSF1 activator: increases HSF-1 driven luciferase reporter signal; activation, % at 9 µM; NIH3T3-HGL HSF-1 luciferase reporter, MG132, 8 h; 100% = twice DMSO control signal; AID 504408; 300,000 compounds, 1.7% hits;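 active = mean replicate activation of at least 50% with a set share of replicates each reaching 50%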
GC-A act: GC-A (human) enzyme activation. HEK293 GC-A cells, cGMP TR-FRET, EC30 ANP; 0% at EC30 ANP, 100% saturating ANP. activation, % at 10 µM. 370,000 compounds, 0.14% hits. AID 1671463; in the data active = activation above about 40%
Target sequence (P16066 whole entry, looked up): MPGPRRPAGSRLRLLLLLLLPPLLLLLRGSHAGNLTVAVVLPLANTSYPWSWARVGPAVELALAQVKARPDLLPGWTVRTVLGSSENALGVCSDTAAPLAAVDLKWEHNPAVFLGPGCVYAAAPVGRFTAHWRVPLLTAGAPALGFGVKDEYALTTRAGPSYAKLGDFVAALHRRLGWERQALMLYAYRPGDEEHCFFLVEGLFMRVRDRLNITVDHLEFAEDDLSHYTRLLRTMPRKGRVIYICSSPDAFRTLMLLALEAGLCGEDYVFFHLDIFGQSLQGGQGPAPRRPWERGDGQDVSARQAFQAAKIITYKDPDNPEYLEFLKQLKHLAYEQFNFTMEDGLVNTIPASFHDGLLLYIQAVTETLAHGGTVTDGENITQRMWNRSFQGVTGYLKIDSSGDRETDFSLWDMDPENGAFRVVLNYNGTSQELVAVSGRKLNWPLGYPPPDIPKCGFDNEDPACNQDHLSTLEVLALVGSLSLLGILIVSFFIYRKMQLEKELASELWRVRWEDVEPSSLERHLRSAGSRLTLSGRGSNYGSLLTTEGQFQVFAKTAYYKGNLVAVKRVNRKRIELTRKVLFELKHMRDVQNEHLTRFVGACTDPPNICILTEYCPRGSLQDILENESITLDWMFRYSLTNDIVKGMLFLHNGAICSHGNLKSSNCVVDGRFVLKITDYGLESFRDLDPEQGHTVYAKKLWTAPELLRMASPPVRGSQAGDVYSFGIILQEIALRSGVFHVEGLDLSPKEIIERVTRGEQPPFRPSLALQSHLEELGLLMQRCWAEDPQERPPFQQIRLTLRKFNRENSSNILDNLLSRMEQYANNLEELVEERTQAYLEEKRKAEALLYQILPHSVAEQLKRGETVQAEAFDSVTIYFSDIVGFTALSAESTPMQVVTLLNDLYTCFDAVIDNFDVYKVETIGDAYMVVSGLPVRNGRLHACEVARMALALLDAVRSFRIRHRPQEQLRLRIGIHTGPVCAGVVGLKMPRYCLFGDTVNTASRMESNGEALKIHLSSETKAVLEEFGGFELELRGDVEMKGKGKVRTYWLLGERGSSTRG
Large screens that a line does not name were inactive.

CCOC(=O)C1CN(S(C)(=O)=O)c2cc(CC(=O)OC)ccc2O1 (stereo unspecified)	none
Nc1nc(CCl)nc(Nc2cccc3ccccc23)n1	HSF1 inhib -77 (no result: DYRK1A inh)
CN(C)C=NC(=O)c1[nH]c2ccc(Cl)cc2c1-c1ccccc1	none
CCOC(=O)CSc1ccc2nnc(-c3ccncc3)n2n1	HSF1 activator 55
CC1=C/C(=N\NC(=O)c2cccs2)CC(C)(C)C1	HSF1 activator 62
O=C(N/N=C/C(Br)=C/c1ccccc1)C1CC1	none
COc1ccc(CC(=O)Nc2c3c(nn2-c2cccc(C)c2C)CS(=O)C3)cc1 (stereo unspecified)	none
c1ccc(-c2noc(-c3cccc4ccccc34)n2)cc1	HSF1 activator inconclusive
COc1ccc(-c2nn(-c3ccccc3)cc2/C=N/NC(=O)c2ccc(Br)o2)cc1	none
NC(=O)c1cccc2c1-c1ccccc1/C2=N/NC(N)=S	none
Cc1nnc(NCCc2ccccc2)c2ccccc12	HSF1 activator 54
CCOC(=O)/C=C(\C)N1N=C(c2ccccc2)CC1c1ccccc1 (stereo unspecified)	HSF1 activator 64.6
COC(=O)C(Cc1ccccc1)P(=O)(c1ccccc1)c1ccccc1 (stereo unspecified)	none
Cc1ccc(Nc2c(N)c(=O)oc3ccccc23)cc1	HSF1 activator 161
CCC(CC)c1nc(C#N)c(NCc2ccccc2)o1	none
Cc1ccc(S(=O)(=O)N2CCC(C(=O)N3CCN(c4ccccn4)CC3)CC2)cc1C	none (no result: DYRK1A inh, HSF1 inhib, HSF1 activator)
COc1ccc(OC2C(=O)N(Cc3ccc(F)cc3)C2c2ccc(OC)c(OC)c2)cc1 (stereo unspecified)	none
COC(=O)C1CCN(C(=O)c2sc3nc(-c4ccccc4)cn3c2C)CC1	HSF1 inhib -72
CCCNC(=S)NC1CC2CCCC(C1)N2Cc1ccc(F)cc1 (stereo unspecified)	HSF1 inhib -61 (no result: DYRK1A inh)
Cc1ccc(S(=O)(=O)N2CCOCC2)cc1NC(=O)COC(=O)c1cccnc1Cl	HSF1 activator 54
CCCS(=O)(=O)N1CCC(C(=O)NCCCN(CC)c2cccc(C)c2)CC1	none (no result: HSF1 inhib, HSF1 activator)
COc1cccc(C2C(C(=O)Nc3nc4ccccc4s3)=C(C)NC3=C2C(=O)CC(C)(C)C3)c1OC (stereo unspecified)	none
CCCCCSc1nc(N2CCOCC2)c2c(c1C#N)CC(C)(C)OC2	NPR2 activator 47, GC-A act 44
O=c1[nH]c(CSc2ccccn2)nc2c1cnn2-c1ccccc1	HSF1 activator 56.7
C=CCN(C(=O)CCC(=O)Nc1cc(C)on1)C(C(=O)NC(C)(C)C)c1cccc(OC)c1OC (stereo unspecified)	HSF1 activator 83
CCNc1nc(NCC)n2c(SCC(=O)Nc3ccccc3)nnc2n1	none (no result: DYRK1A inh)
CCCCCCCNC(=O)C1(CC2CC(c3ccccc3)=NO2)CCN(C(=O)OC(C)(C)C)CC1 (stereo unspecified)	none (no result: HSF1 inhib, HSF1 activator)
CCN1C(=O)/C(=C2/SC(C)=C(C)N2CC)SC1=S	none
Cc1occc1C(=O)N/N=C/C(Br)=C\c1ccccc1	HSF1 activator 363.2
CCOC(=O)N1CCN(C(=O)c2cc3n(n2)C(C(F)(F)F)CC(c2ccc4c(c2)OCO4)N3)CC1 (stereo unspecified)	none
COc1cc2c(cc1OC)C(C(=O)NC1CC1)C1c3ccccc3CCN1C2=O (stereo unspecified)	HSF1 inhib -61
Cc1ccccc1C(=O)O/N=C(\N)c1ccccc1	DYRK1A inh 55
COc1ccc(-c2nn(-c3ccccc3)cc2C(=O)N2CCN(S(=O)(=O)c3ccccc3[N+](=O)[O-])CC2)cc1	none (no result: HSF1 inhib, HSF1 activator)
CCCCn1c(N)c(N(CCOC)C(=O)CCNC(=O)NC23CC4CC(CC(C4)C2)C3)c(=O)[nH]c1=O	none (no result: HSF1 inhib, HSF1 activator)
CCSc1ncc(Cl)c(C(=O)Nc2ccccc2C)n1	HSF1 activator 55
CCOc1ccc(/C(O)=C2/C(=O)C(=O)N(c3ccccn3)C2c2ccc(Cl)cc2)c(C)c1 (stereo unspecified)	none (no result: DYRK1A inh)
CC(C)=CCC[C@](C)(O[C@@H]1O[C@H](CO[C@@H]2OC[C@H](O[C@@H]3OC[C@@H](O)[C@H](O)[C@H]3O)[C@H](O)[C@H]2O)[C@@H](O)[C@H](O)[C@H]1O)C1CC[C@]2(C)C1[C@H](O)CC1[C@@]3(C)CC[C@H](O)C(C)(C)C3[C@@H](O)C[C@]12C (stereo partly specified)	none (no result: HSF1 inhib, HSF1 activator)
Cc1cc(C(=O)N2CCCC(N3CCN(c4ccc(F)cc4)CC3)C2)c(C)o1 (stereo unspecified)	none (no result: DYRK1A inh)
COC(=O)CSc1nn(-c2ccc(F)cc2)c(=S)s1	GC-A act 40 (no result: DYRK1A inh)
CCCc1ccc2oc(C(=O)N3CCC(N4CCCC(O)C4)CC3)c(C)c2c1 (stereo unspecified)	none
CC(C)(C)OC(=O)CN1c2cccc3cccc(c23)S1(=O)=O	none
Cc1cc(OCC(=O)N(C(C)C)C(C)C)ccc1Cl	none
CC1(C)Cc2c(C#N)c(SCc3ccccc3)nc(N3CCOCC3)c2CO1	NPR2 activator 52
CCC(=O)c1cn(CC(=O)OC)c2ccccc12	none
Cc1c(-c2nc(N)nc(Nc3ccccc3)n2)oc2ccccc12	HSF1 activator 76
O=C(N/N=C/c1cccc([N+](=O)[O-])c1)c1cccs1	HSF1 activator 54
CCN(CCCNC(=O)C1CCC(=O)N1Cc1ccccc1Cl)c1cccc(C)c1 (stereo unspecified)	HSF1 activator 77 (no result: DYRK1A inh)
N#CC1=C(N)Oc2cc(N)ccc2C1c1cccc(F)c1 (stereo unspecified)	GC-A act 43.4
COc1cc2nc(NC(=O)c3ccc(Cl)cc3)[nH]c(=O)c2cc1OC	none
CC1(C)CC(=O)C2=C(C1)c1c(ccc3ccccc13)NC2c1ccc(C(=O)O)cc1 (stereo unspecified)	none
COC(=O)c1cc(=O)n(Cc2cccs2)c(=Nc2ccc(F)cc2)s1	HSF1 activator 52
Cc1ccccc1-c1cc(=O)c2c(O)cccc2o1	HSF1 activator 57
COc1cc(/C=C(\C#N)C(=O)NCCc2ccccc2)cc(OC)c1O	none
O=C(NC1CCCC1)c1cc(COc2ccc3ncccc3c2)on1	none (no result: NPR2 activator, GC-A act)
COC(=O)c1nn(-c2cccc(C(F)(F)F)c2)c(=O)cc1Sc1ccccn1	HSF1 inhib -52
O=C(NCCN1CCOCC1)c1ccc2c(c1)N(Cc1ccccc1F)C(=O)c1ccccc1S2	none
Nc1ncnc2nc(N3CCN(C(=O)c4ccccc4)CC3)[nH]c12	HSF1 inhib -73
CCC1=NN(C(=O)Cc2ccc([N+](=O)[O-])cc2)C(O)(C(F)(F)F)C1 (stereo unspecified)	none (no result: DYRK1A inh)
Cc1cc(-c2nnc(CCC(=O)N(C)Cc3cccc4ccccc34)o2)no1	HSF1 activator 64.3
Cc1cccc(C(=O)N[C@H](C(=O)NCCc2ccc(S(N)(=O)=O)cc2)C(C)C)c1	none
Cc1ccc2nc(-c3ccc4c(c3)OCCO4)cc(C(=O)O)c2c1	HSF1 activator 52.0
Cc1[nH]nc2c1C1(CCC(c3ccccc3)CC1)C(C#N)=C(N)O2 (stereo unspecified)	none
